Records with an inconclusive call do not appear. Activity calls are given as the source filed them. Unless noted, the call rests on the fitted dose curve; in most records, active means well fitted curve in the direction sought with a large enough effect; inconclusive means small, poorly fitted or top-dose-only effect, or another doubt; inactive means no such curve, though single readings can be large; an effect the other way counts as inactive or inconclusive.
Key:
[1] = target: Lysosomal acid glucosylceramidase (Homo sapiens) (UniProt P04062); experiment: Glucocerebrosidase-p2 (AID 348; in the data active means potency below about 10 µM; further: potency means the concentration at half of the fitted maximal effect); conditions: purified GBA, blue fluorogenic substrate, 40 min
Lysosomal acid glucosylceramidase (Homo sapiens), sequence (P04062 whole entry, looked up): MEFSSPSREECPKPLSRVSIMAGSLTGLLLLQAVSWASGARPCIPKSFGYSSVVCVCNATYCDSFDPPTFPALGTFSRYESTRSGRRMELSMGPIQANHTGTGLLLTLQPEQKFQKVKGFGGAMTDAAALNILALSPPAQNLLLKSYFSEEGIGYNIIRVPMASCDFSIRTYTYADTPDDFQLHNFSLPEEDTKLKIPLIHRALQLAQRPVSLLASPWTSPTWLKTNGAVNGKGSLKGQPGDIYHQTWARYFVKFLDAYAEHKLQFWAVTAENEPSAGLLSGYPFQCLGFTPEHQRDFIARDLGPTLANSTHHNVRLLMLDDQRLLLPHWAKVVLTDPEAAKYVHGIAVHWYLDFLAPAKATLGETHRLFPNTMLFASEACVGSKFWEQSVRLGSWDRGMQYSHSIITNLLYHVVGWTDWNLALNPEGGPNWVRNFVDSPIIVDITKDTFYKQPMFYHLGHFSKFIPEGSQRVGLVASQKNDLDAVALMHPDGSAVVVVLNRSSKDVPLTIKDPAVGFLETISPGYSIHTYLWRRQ
Procedure, shortened: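 Normal human glucocerebrosidase (0.2 nM) with blue fluorogenic substrate (80 uM final) in citrate/phosphate pH 5.9 with 10mM sodium taurocholate, 0.01% tween-20; 40 min RT, NaOH/glycine stop; fluorescence Ex 365/Em 440; AC50 from a titration from 0.6 nM upwards.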

[2] = AP1 Signaling Pathway (AID 357; active means well fitted curve in either direction with a large enough effect, not every such curve was filed as active;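 further: ME-180 reporter cells stimulated with EGF at its EC50 level; on the % scale 0 is the no-effect control and ±100 the full control effect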); conditions: ME-180 AP-1-bla reporter, EGF-induced, beta-lactamase ratio, 5 h; at 7.69 µM (top of the series) unless noted
Procedure, shortened: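 Modulation of EGF-driven AP-1 transcription was assessed with a beta-lactamase reporter in ME-180 cells. Compound and EC50 EGF were co-incubated 5 hours at 37 °C before 2.5-hour CCF4 loading at room temperature and dual-emission reading.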

[3] = NFAT Signaling Pathway (AID 444; active means well fitted curve in either direction with a large enough effect, not every such curve was filed as active;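 further: carbachol stimulus at about its EC50 of 1 µM final; on the % scale 0 is the no-effect control and ±100 the full control effect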); conditions: Jurkat NFAT-bla M1, carbachol, beta-lactamase ratio, 5 h; at 7.69 µM (top of the series) unless noted
Procedure, shortened: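 Read-out: CCF4 FRET ratio (460 nm/530 nm) after 1 h RT dye loading, used for %activity and AC50 from titration series. Cells: Jurkat NFAT-β-lactamase/M1 line, treated with compound plus 1 uM carbachol for 5 h, 37 °C.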

[4] = Stat Signaling Pathway (AID 446; active means well fitted curve in either direction with a large enough effect, not every such curve was filed as active;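 further: ME-180 cervical cancer cells given 40 pM IL-6 alongside compound; SIE-controlled beta-lactamase reporter measured as 460/530 nm FRET emission ratio; on the % scale 0 is the no-effect control and ±100 the full control effect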); conditions: ME-180 SIE beta-lactamase reporter, IL-6 stimulated, 5 h; at 7.69 µM (top of the series) unless noted
Procedure, shortened: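 Compound effects on IL-6-induced STAT reporter activity were measured in ME-180 cells. After overnight culture, cells were co-treated with 40 pM IL-6 for 5 hrs before beta-lactamase substrate loading at room temperature.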

[5] = target: Glucocorticoid receptor (Homo sapiens) (UniProt P04150); experiment: GR-GFP Redistribution (AID 450;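 active means compounds whose dose series gives a full or clear partial fitted curve of increased nuclear translocation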; further: potency means the concentration at half of the fitted maximal effect); conditions: U2OS GR-GFP nuclear translocation, laser cytometry, 2 h
Glucocorticoid receptor (Homo sapiens), sequence (P04150 whole entry, looked up, the tested form may be a part): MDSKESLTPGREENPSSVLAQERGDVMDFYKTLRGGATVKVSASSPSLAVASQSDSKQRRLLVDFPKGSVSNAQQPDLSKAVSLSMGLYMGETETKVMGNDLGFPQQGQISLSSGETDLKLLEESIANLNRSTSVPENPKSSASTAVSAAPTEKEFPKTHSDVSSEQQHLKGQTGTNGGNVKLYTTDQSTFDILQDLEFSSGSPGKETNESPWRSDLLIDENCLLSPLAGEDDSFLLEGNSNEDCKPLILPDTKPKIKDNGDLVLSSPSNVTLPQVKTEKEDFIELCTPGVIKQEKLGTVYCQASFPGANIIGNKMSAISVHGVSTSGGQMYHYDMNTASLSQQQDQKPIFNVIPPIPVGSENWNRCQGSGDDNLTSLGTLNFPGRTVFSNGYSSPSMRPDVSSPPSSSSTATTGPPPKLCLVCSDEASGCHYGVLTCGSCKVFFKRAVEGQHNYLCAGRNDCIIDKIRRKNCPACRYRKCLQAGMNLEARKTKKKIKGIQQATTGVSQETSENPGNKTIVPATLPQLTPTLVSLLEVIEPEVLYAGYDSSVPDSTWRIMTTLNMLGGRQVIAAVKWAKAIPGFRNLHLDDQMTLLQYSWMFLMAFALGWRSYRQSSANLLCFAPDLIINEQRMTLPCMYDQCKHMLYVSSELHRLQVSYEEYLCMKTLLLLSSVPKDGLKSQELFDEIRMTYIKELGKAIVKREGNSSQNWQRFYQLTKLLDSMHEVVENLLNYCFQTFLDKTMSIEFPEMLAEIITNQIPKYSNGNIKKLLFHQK

[6] = target: Glucocorticoid receptor (Homo sapiens) (UniProt P04150); experiment: GR-EFC Redistribution (AID 451; calls by dose curve; further: potency means the concentration at half of the fitted maximal effect); conditions: CHO-K1 GR-EFC translocation, beta-gal luminescence, 2 h
Procedure, shortened: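 Translocation of GR-ED fusion to nuclear EA restores b-gal, read by luminescence after 1 h room-temperature detection. Engineered CHO-K1 biosensor cells, 1,000/well, exposed 2 h at 37 C to titrations up to 46 uM final.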

[7] = target: Mitogen-activated protein kinase 10 (Mus musculus) (UniProt Q61831); experiment: JNK3 AlphaScreen Assay (AID 530; active means well fitted curve in either direction with a large enough effect, not every such curve was filed as active;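 further: kinase came from lysate of stimulated human HepG2 cells; signal reports phosphorylation of biotinylated GST-cJun 1-79 at Ser73 with 10 µM ATP; on the % scale 0 is the no-effect control and ±100 the full control effect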)
Procedure, shortened: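 qHTS titrations with 15 min compound pre-incubation before adding ATP (10 uM final). Read-out: AlphaScreen of Ser73-phosphorylated biotin-GST-cJun using HepG2 lysate JNK3 activated by IL-1β and TNFα.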

[8] = target: 3',5'-cyclic-AMP phosphodiesterase 4B (Homo sapiens) (UniProt Q07343); experiment: qHTS Assay for Inhibitors of PDE-IV (AID 607; active means well fitted activation curve with a large enough effect in the main read-out, with a control signal flat, not every such curve was filed as active; further: % of control where 0% means no effect)
3',5'-cyclic-AMP phosphodiesterase 4B (Homo sapiens), sequence (Q07343 whole entry, looked up): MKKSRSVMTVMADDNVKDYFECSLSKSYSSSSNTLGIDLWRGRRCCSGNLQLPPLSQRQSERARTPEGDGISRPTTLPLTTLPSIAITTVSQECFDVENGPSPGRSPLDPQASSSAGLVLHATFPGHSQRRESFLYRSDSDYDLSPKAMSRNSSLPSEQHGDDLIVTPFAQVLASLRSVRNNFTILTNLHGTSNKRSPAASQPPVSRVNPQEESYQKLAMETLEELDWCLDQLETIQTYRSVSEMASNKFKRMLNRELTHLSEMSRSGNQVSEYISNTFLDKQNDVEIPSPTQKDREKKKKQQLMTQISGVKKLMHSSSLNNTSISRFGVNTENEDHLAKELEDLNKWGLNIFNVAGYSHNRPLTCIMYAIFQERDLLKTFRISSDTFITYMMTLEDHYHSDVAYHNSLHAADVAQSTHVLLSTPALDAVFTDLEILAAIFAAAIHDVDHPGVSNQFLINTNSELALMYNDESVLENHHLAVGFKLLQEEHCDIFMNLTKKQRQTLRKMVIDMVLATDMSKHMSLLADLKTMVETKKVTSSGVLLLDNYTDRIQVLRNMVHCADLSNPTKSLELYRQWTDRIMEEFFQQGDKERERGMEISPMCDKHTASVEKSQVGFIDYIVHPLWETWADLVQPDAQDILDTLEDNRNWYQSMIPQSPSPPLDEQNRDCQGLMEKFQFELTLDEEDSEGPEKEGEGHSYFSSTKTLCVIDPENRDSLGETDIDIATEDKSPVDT
Procedure, shortened: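 ACTOne HEK293 cells carry a modified cAMP-gated CNG channel and express endogenous PDE4; plated 1000 cells/well, compounds up to 22.9 uM final. Membrane-potential dye fluorescence (ex 535/em 590) was read; parental cells received 10 uM forskolin + 100 uM RO 20-1724.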

[9] = target: Dual specificity protein kinase CLK4 (Homo sapiens) (UniProt Q9HAZ1); experiment: qHTS Assay for Inhibitors of CDC-like Kinase 4 (Kinase-Glo Assay) (AID 1770); further: on the % scale 0 is the no-effect control and ±100 the full control effect; nearly all actives have a fitted effect of over 65% in size
Dual specificity protein kinase CLK4 (Homo sapiens), sequence (Q9HAZ1 whole entry, looked up): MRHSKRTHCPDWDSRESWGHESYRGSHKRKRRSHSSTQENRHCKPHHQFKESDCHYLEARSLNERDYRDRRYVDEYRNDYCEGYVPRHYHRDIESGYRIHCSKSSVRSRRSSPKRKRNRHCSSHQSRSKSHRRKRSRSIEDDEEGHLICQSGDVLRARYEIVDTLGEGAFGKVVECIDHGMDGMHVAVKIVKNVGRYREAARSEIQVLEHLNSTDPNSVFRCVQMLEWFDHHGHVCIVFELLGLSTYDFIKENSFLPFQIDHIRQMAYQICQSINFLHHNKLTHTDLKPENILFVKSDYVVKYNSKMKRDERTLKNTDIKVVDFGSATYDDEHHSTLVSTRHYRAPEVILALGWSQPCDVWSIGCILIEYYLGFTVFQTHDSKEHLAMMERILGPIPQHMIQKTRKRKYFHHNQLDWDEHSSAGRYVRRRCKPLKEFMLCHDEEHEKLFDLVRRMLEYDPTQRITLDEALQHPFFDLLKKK
Procedure, shortened: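 Readout: Kinase-Glo luminescence from ATP left after a 4.5 h room-temperature reaction of 25 nM Clk4 with 100 uM RS peptide and 1 uM ATP (final). Buffer: 25 mM Tris pH 7.5, 10 mM MgCl2.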

[10] = target: Dual specificity protein kinase CLK4 (Homo sapiens) (UniProt Q9HAZ1); experiment: qHTS Assay for Inhibitors of CDC-like Kinase 4 (ADP-Glo Assay) (AID 1771); further: on the % scale 0 is the no-effect control and ±100 the full control effect; nearly all actives have a fitted effect of over 70% in size
Procedure, shortened: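 ADP production was read by ADP-Glo luminescence after residual ATP depletion, following 1 h room-temperature reaction of 25 nM Clk4, 1 uM ATP and 100 uM RS peptide with MgCl2, EGTA, DTT and Triton X-100.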

[11] = target: Dual specificity protein kinase CLK4 (Homo sapiens) (UniProt Q9HAZ1); experiment: qHTS Assay for Inhibitors of CDC-like Kinase 4 (ADP-FP Assay) (AID 1795);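 further: recombinant human CLK4 phosphorylating RS repeat peptide at 1 µM ATP; on the % scale 0 is the no-effect control and ±100 the full control effect; nearly all actives have a fitted effect of over 60% in size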
Procedure, shortened: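 FP readout: Orange Transcreener ADP2 tracer (4 nM) plus ADP antibody, read after 30 min at room temperature. Kinase step: 6.25 nM Clk4, 100 uM RS peptide, 1 uM ATP, pH 7.5, 1 h.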

[12] = target: Ubiquitin carboxyl-terminal hydrolase 1 (Homo sapiens) (UniProt O94782); experiment: Inhibitors of USP1/UAF1: Pilot qHTS (AID 504865);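 further: rhodamine fluorescence freed from ubiquitin-rhodamine substrate followed over time; top concentration of the series differs between compounds; on the % scale 0 is the no-effect control and ±100 the full control effect; nearly all actives have a fitted effect of over 35% in size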
Ubiquitin carboxyl-terminal hydrolase 1 (Homo sapiens), sequence (O94782 whole entry, looked up): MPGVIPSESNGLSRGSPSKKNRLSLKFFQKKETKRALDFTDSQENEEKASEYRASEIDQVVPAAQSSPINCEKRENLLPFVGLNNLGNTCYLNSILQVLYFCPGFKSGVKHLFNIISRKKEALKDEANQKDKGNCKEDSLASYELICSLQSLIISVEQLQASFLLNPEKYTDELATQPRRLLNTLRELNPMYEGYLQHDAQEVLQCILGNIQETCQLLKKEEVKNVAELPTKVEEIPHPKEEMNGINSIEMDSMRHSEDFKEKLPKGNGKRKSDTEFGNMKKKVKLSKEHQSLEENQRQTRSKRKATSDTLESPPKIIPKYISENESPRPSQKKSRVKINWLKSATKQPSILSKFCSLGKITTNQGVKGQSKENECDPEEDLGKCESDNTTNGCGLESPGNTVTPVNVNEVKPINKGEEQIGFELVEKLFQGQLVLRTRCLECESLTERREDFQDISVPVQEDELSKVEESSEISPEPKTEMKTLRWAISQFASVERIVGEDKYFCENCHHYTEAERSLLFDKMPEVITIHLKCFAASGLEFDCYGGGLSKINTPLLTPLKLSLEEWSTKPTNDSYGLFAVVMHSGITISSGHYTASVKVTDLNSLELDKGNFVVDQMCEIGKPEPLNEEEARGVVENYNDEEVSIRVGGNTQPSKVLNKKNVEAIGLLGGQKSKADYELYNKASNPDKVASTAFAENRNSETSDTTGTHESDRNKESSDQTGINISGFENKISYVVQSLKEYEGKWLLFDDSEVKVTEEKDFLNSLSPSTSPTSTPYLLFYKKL
Procedure, shortened: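 1nM USP1/UAF1 + cpd, 15 min RT; start w/ Ub-Rho 150nM final; kinetic FL 480/540 nm, 6 reads q60 s. Buffer 50mM HEPES pH 7.8, 0.5mM EDTA, 1mM TCEP, 0.01% Tween-20, 0.1 mg/ml BSA.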

[13] = Counterscreen qHTS for small molecule stabilizers of the endoplasmic reticulum resident proteome: GLuc-NoTag assay (AID 1508627);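 further: 0% = thapsigargin alone and -100% = DMSO vehicle control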
Procedure, shortened: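 Counterscreen line: SH-SY5Y-GLuc-NoTag cells, treated with compound 19 hr before a 4 hr, 100 nM thapsigargin calcium depletion. Secreted Gaussia luciferase in the medium was measured by luminescence after coelenterazine was added (0.07x final), with cells unlysed.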

[14] = Confirmatory qHTS for small molecule stabilizers of the endoplasmic reticulum resident proteome: Secreted ER Calcium Modulated Protein (SERCaMP) assay (AID 1508628); further: nearly all actives have a fitted effect of over 40% in size; further: potency means the concentration at half of the fitted maximal effect
Procedure, shortened: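 Reporter secretion upon ER calcium depletion (100 nM thapsigargin, 4 h, 37C) is measured as medium luminescence with coelenterazine, after 16 h compound pretreatment of SH-SY5Y-GLuc-SERCaMP cells; primary at three concentrations up to 38.3 uM, follow-up at 11 (up to 76.6 uM).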

[15] = qHTS Assay for Identification of Small Molecule Agonists for Hypoxia Response Element Signaling Pathway (AID 914; active means well fitted activation curve with a large enough effect in the signal ratio, with a control signal flat, not every such curve was filed as active; the % refers to the signal ratio; further: potency means the concentration at half of the fitted maximal effect; on activation: % of control where 0% means no effect); conditions: ME-180 (cervical carcinoma) HRE-bla reporter, beta-lactamase ratio, CoCl2, 17 h; activation: stronger effect = higher value
Procedure, shortened: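 A beta-lactamase reporter under hypoxia response element control in ME-180 cells served as the system. Compound titrations plus EC50 CoCl2 ran 17 h at 37 degrees Celsius; AC50 values were fitted from %Activity.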

[16] = qHTS Assay for Lipid Storage Modulators (AID 1519; calls by dose curve); conditions: Drosophila S3 cells, BODIPY lipid droplet/cell ratio, laser cytometry, cells loaded with oleic acid; for activity change, negative = inhibition: at 57.5 µM (top of the series)
Procedure, shortened: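 Cells seeded at 5,000 per well were treated with compounds over a concentration series and loaded with oleic acid (400 uM, as added). Lipid droplet fluorescence (488 nm excitation, 500-530 nm channel) was read by laser-scanning cytometry and normalized to 20 uM Triacsin C.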

[17] = target: Cytochrome P450 1A2 (Homo sapiens) (UniProt P05177); experiment: p450-cyp1a2 (AID 410; calls by dose curve; further: potency means the concentration at half of the fitted maximal effect)
Cytochrome P450 1A2 (Homo sapiens), sequence (P05177 whole entry, looked up): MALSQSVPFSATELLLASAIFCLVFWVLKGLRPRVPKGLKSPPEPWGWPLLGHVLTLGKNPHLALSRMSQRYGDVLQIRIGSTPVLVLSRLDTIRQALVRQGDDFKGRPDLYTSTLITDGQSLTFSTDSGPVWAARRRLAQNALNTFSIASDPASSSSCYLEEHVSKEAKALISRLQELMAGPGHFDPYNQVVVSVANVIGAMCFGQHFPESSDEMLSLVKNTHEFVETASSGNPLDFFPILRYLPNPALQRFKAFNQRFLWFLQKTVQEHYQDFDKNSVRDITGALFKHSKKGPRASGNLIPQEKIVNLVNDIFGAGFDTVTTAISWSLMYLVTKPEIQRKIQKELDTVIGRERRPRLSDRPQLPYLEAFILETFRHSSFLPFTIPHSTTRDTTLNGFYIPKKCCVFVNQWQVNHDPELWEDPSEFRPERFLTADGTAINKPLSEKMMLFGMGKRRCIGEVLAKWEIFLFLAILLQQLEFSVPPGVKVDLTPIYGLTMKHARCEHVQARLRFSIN
Procedure, shortened: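 Luminescent demethylation readout: Luciferin-ME (100uM, equal to Km) turned over by 20nM CYP1A2 for 60 min at room temperature after NADPH regeneration addition, following 10 min compound preincubation. Normalization used 57 uM furafylline as full inhibition.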

[18] = target: Cytochrome P450 3A4 (Homo sapiens) (UniProt P08684); experiment: qHTS Assay for Activators of Cytochrome P450 3A4 (AID 885); further: nearly all actives have a fitted effect of over 65% in size
Cytochrome P450 3A4 (Homo sapiens), sequence (P08684 whole entry, looked up): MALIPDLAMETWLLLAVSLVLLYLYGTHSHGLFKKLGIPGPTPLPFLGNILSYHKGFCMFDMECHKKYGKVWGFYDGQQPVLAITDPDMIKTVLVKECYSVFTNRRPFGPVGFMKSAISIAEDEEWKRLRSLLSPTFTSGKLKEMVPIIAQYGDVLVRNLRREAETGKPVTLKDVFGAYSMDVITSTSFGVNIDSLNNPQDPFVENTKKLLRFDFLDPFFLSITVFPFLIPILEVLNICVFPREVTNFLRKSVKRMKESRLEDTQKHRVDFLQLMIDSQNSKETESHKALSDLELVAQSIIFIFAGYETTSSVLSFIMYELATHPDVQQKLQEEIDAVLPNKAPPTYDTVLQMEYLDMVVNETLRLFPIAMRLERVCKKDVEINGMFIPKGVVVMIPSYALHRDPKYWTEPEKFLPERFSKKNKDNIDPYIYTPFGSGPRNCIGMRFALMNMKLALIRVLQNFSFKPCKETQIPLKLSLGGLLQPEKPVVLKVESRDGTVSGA
Procedure, shortened: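 CYP3A4 activity: Luciferin-PPXE O-dealkylation, 25uM substrate, 200mM KPO4, RT throughout. Read-out is luciferase luminescence; higher values reflect activation.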

[19] = Confirmation and Secondary Assay for Modulators of Hemoglobin Beta Chain Splicing at IVS2 654 locus (AID 910);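 further: HeLa cells stably carrying EGFP split by mutant beta-globin IVS2-654 intron; per-well total GFP intensity by laser scanning cytometry after 2-day treatment; % of control where 0% means no effect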
Procedure, shortened: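 Readout: per-well total peak green fluorescence (488 nm ex, 500–520 nm em) from objects 5–250 µm, reflecting correct splicing of an EGFP-654 reporter. Compounds were applied for 2 days at 37 °C to overnight-plated HeLa EGFP-654 cells; controls were DMSO and 500 nM IVS2-654 PNA.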

[20] = measured here: cell count channel max response
[21] = measured here: lipid channel max response

Cc1nc2cnc(N3CCNCC3)nc2n(CCc2ccccc2)c1=O
active: Potency [14] 31.6 µM
inactive: Potency [1] > 11.4 µM | activity change, negative = inhibition [2] -1.97% | activity change, negative = inhibition [3] -13.2% | activity, negative = inhibition [4] -13.8% | Potency [5] > 9.22 µM | Potency [6] > 46 µM | outcome [7] | Potency [8] | Potency [9] | Potency [10] | Potency [11] | Potency [12] | Potency [13]

CN1CCN(c2ncc3nc(-c4ccccc4)c(=O)n(CCc4ccccc4)c3n2)CC1
-5.21%: max response [16, 21]
-2.1%: max response [16, 20]
active: Potency [15] 3.16 µM | Potency [14] 39.8 µM
inactive: Potency [1] > 11.4 µM | Potency [5] > 9.22 µM | Potency [6] > 46 µM | outcome [7] | activity change, negative = inhibition [16] -1.95% | Potency [9] | Potency [10] | Potency [11] | Potency [13]

O=c1c(-c2ccccc2)nc2cnc(N3CCNCC3)nc2n1C1CC1
inactive: Potency [1] > 11.4 µM | activity change, negative = inhibition [2] 27.1% | activity change, negative = inhibition [3] 100% | Potency [5] > 9.22 µM | Potency [6] > 46 µM | outcome [7] | Potency [8] | Potency [18] | activity change, negative = inhibition [16] 5.31% | Potency [13]
42.5%: max response [16, 21]
32.7%: max response [16, 20]
active: Potency [17] 3.98 µM | Potency [15] 3.16 µM | Potency [14] 39.8 µM

Clc1ccccc1-c1nc(N2CCNCC2)c2ccccc2n1
12%: max response [16, 21]
7.62%: max response [16, 20]
inactive: Potency [1] > 11.4 µM | activity change, negative = inhibition [2] -2.1% | activity change, negative = inhibition [3] -0.528% | activity, negative = inhibition [4] 9.64% | Potency [5] > 46 µM | Potency [6] > 46 µM | outcome [7] | Potency [8] | Potency [18] | outcome [19] | activation [15] 16.5% | activity change, negative = inhibition [16] 3.77% | Potency [12] | Potency [13]
active: Potency [17] 2.51 µM | Potency [14] 12.6 µM

O=c1c(-c2ccccc2)nc2cnc(N3CCNCC3)nc2n1-c1ccccc1
inactive: Potency [1] > 11.4 µM | Potency [5] > 9.22 µM | Potency [6] > 46 µM | outcome [7] | Potency [8] | Potency [18] | Potency [9] | Potency [10] | Potency [11] | Potency [12] | Potency [13] | Potency [14]
active: Potency [17] 7.94 µM | Potency [15] 3.16 µM
